SMILES strings stand for the structures. Results filed as inconclusive are left out. A number with no mark means an inactive call. Activity calls are given as the source filed them. Calls come from the whole dose curve; as a rule, active = well fitted inhibition curve with a large enough effect; inconclusive = small, poorly fitted or top-dose-only effect; inactive = no such curve, though single readings can be large or run the other way.
% is set by controls: 0 for no effect and ±100 for the full control effect; potency is the fitted concentration of half-maximal effect.

In the assay the test system is Zika virus NS2B-NS3 protease (unlinked complex). Description: Primary screen GU Rhodamine qHTS for Zika virus inhibitors: Unlinked NS2B-NS3 protease assay (AID 1347159). Note: nearly all actives have a fitted effect of over 60% in size. The conditions noted are these: Recombinant ZIKV NS2B-NS3 protease, Rhodamine110 substrate fluorescence; series mostly up to 107 µM; activity change, negative = inhibition: at the top concentration. The procedure, abridged: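 Noncovalent NS2B hydrophilic domain/NS3 protease complex (25 nM final) in 10 mM Tris-HCl pH 8.0, 0.01% Tween 20, preincubated 15 min with compounds (up to 114 microM), then 1.5 microM Rhodamine110 substrate. Fluorescence change over 15 min fitted to 4-parameter Hill.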
For orientation: Quantitative high-throughput screening tests each substance at several concentrations.
With `O=C(O)c1cc(-c2ccccc2)nc2ccccc12`, the “activity change, negative = inhibition” value was 31.2%. Turning to `CC(C)(C)c1cc(C(=O)O)c(NC(=O)Nc2ccc3[nH]ncc3c2)s1`, the Potency is 17.8 µM (active). With `Cc1ccc(Nc2cc(-c3cccc(N4C(=O)c5ccccc5C4=O)c3)ncn2)cc1NS(C)(=O)=O`, the Potency is 50.1 µM (active). As to `CC(C)C(=O)Oc1ccc(CO)cc1[C@H](CCN(C(C)C)C(C)C)c1ccccc1`, the “activity change, negative = inhibition” value was 33.3%. `O=C(CCN1CCN(C(=O)OCc2cc(Cl)cc(Cl)c2)CC1)c1ccc2[nH]c(=O)oc2c1`: the Potency is 44.7 µM (active).

For the origin of these results see PubChem BioAssay (NCATS).
